The text below walks through data of article PMC7819943, “Rice protein-binding microarrays: a tool to detect cis-acting elements near promoter regions in rice”.

The full ranking holds about 68,000 sequences; the median of “fluorescence intensity (a.u.)” is about 9,100, and the highest 2% start at about 16,000. The list comes from a sample in which the highest values are over-represented; it also holds similar and randomly drawn sequences.

Chain of OsWRKY34 (Q0JBA9 entry or part of it): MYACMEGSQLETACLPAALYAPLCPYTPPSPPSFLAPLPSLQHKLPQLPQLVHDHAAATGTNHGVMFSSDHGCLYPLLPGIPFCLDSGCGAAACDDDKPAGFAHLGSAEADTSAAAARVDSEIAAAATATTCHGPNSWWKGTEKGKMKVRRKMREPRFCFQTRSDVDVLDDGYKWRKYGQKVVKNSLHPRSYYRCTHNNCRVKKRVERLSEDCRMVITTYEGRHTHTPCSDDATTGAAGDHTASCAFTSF

The target of the experiment is OsWRKY34 (Oryza sativa, UniProt Q0JBA9 1-250). Description: protein-binding microarray (RPBM); PBS, 2% BSA, 51.3 ng/ul salmon testes DNA, 50 uM zinc acetate, 200 nM TF, 25 C, 1 h; high values mean tight binding. The settings on record: protein: recombinant; tags: N-terminal polyhistidine and DsRed monomer fusion (pET32a); label: CyDye5-dUTP incorporated in the synthesized complementary strand; 3' TTTTT single-stranded linker to array surface; dsDNA, one strand shown. A digest of the protocol:
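Binding signal here means per-feature fluorescence intensity in arbitrary units. The values were read on an Axon 4000B scanner after a custom Agilent array, double-stranded by primer extension with Cy5-dUTP, was incubated with 200 nM protein at 25 °C for 1 h in PBS with 2% BSA, salmon testes DNA and 50 µM zinc acetate, then washed. The proteins were transcription factors with an N-terminal polyhistidine tag and DsRed, expressed in E. coli BL21-CodonPlus and purified on Ni–NTA.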
For “TGTCCTTATCATCTTTGATCAAGTTTTTCTCTTTTCCTATCGGAGTCACCTAGTGCAG”, the binding signal was 9480 fluorescence intensity (a.u.).

“GGCGGCGGCGGCGGCGGAGGTTGGGAAGGAGAGGGAGGGGCGGAGTCACCTAGTGCAG”: the binding signal is 11800 fluorescence intensity (a.u.).

As to “CGGGAGGAGGGAGGTTGTTTCGTCTGGGGTTTGATTGGGACGGAGTCACCTAGTGCAG”, the binding signal is 18200 fluorescence intensity (a.u.).

As to “GAACGTCTGGACGTTGGAACACTCCATGTTTTTGTCTGATCGGAGTCACCTAGTGCAG”, the binding signal was 8740 fluorescence intensity (a.u.).

On to “CTTTCCATGGTTTTTGCTCCCGCAGCCCGGGCCACTGCCCCGGAGTCACCTAGTGCAG”, for which the binding signal is 11600 fluorescence intensity (a.u.).

Turning to “TTGATTTTGCTCGTGGTGTGTGTTTGTGTTTGGTATGGTTCGGAGTCACCTAGTGCAG”, the binding signal is 18400 fluorescence intensity (a.u.).

Take “TCCCTCCGTTTTTTAATAGATGATGCCGTTGACTTTTTCTCGGAGTCACCTAGTGCAG”: the binding signal was 19300 fluorescence intensity (a.u.).

In the case of “AACCATAAAACATGTGATTCTTTTTTTTAACCAAAACTTACGGAGTCACCTAGTGCAG”, the binding signal was 8130 fluorescence intensity (a.u.).

As for “TCACTCATGCAGAGTCACAGCTTGTATAGTTGTAATGCATCGGAGTCACCTAGTGCAG”, the binding signal was 9000 fluorescence intensity (a.u.).

In the case of “GGCTCCAAATCATCTGCCTTCATTGTCAGGCTTCAGTAATCGGAGTCACCTAGTGCAG”, the binding signal was 10400 fluorescence intensity (a.u.).

Turning to “GGCCGGCGACGCTGAACGGGGTGGGGTAGTCTGCTATTTACGGAGTCACCTAGTGCAG”, the binding signal was 18000 fluorescence intensity (a.u.).

Turning to “TCATTGCACCTCTCATTTAACAAGGGATATAATAGTTCTTCGGAGTCACCTAGTGCAG”, the binding signal is 8360 fluorescence intensity (a.u.).

For the sequence “CGGTCTTTGCCAAATTCCCACTCCGCTTGGCTTTCTGGCCCGGAGTCACCTAGTGCAG”, the binding signal is 8250 fluorescence intensity (a.u.).

“GCTTCAAACTCGAGCTTCTACCAGTACCAGCTACCAGGTGCGGAGTCACCTAGTGCAG”: the binding signal is 8190 fluorescence intensity (a.u.).

Turning to “TTACCATGGTGCATTTACGGCTGTGATCGCTTTGTTGTACCGGAGTCACCTAGTGCAG”, the binding signal is 9370 fluorescence intensity (a.u.).

As to “TAGCTCCAGTATTAATTTCTTTCCATCCTCCATTTTCTTGCGGAGTCACCTAGTGCAG”, the binding signal is 9120 fluorescence intensity (a.u.).

In the case of “TGGCGGCGTGGAGCCGCGAGGGCGGTGGCGGCGGGGAGTTCGGAGTCACCTAGTGCAG”, the binding signal was 10400 fluorescence intensity (a.u.).

With “GGGTGTTTTCAGACGGAGAGAGGCGGCGGCGGCGGCGGGGCGGAGTCACCTAGTGCAG”, the binding signal is 18500 fluorescence intensity (a.u.).

Consider “TAATAAGTGAGACCAAATATTGATTGTGTAGTATATATTTCGGAGTCACCTAGTGCAG”, for which the binding signal was 8670 fluorescence intensity (a.u.).

For the sequence “TTTTTTTATTCGTGTCTGAAAATCATTTCCGATATCCGGTCGGAGTCACCTAGTGCAG”, the binding signal is 8470 fluorescence intensity (a.u.).

Turning to “TTTAATGTATCACACCGTTAATTTTTTTTCAACGTTTGACCGGAGTCACCTAGTGCAG”, the binding signal is 8900 fluorescence intensity (a.u.).

Consider “ATCTCCGTCGGTGGGGAAAAGGAGGTGGGGAGGGGAGGAGCGGAGTCACCTAGTGCAG”, for which the binding signal was 18800 fluorescence intensity (a.u.).

Turning to “TTGCTCTCACATTTCGTGCACTACATCTTCTCGGTGGTCCCGGAGTCACCTAGTGCAG”, the binding signal is 8380 fluorescence intensity (a.u.).

On to “CATCTATGACCCATTTTTTTTTATTTGACTGATACCCATCCGGAGTCACCTAGTGCAG”, for which the binding signal is 9760 fluorescence intensity (a.u.).

Consider “ATGGGGTATTTAGGATGGGCAATATTTTGGTAGTGAGGAGCGGAGTCACCTAGTGCAG”, for which the binding signal was 9430 fluorescence intensity (a.u.).

As to “TCCTCTGTTTTACACTTGCATTCCTATCAGAATCCTATATCGGAGTCACCTAGTGCAG”, the binding signal is 9540 fluorescence intensity (a.u.).

For the sequence “GGGTGCTGGGGCTTTGGCTGCCTTGACTTGGATTGCCTTCCGGAGTCACCTAGTGCAG”, the binding signal is 8640 fluorescence intensity (a.u.).

As to “GCCAAGACGCCCAAAGCACACACTCTCTCTCGCTGTCTTTCGGAGTCACCTAGTGCAG”, the binding signal was 8490 fluorescence intensity (a.u.).

For “TTGGATTGGGCTGCGGACCTGCGGTGGAGGGATTCAGGGTCGGAGTCACCTAGTGCAG”, the binding signal was 8240 fluorescence intensity (a.u.).

With “TCATGATGAATCGGGGTGGTGGAGGTTTGCTTGTTATGGTCGGAGTCACCTAGTGCAG”, the binding signal was 11000 fluorescence intensity (a.u.).

With “ACCTACTTTTCGTCCCTTAATTCTGTGGCTATGTTCAAATCGGAGTCACCTAGTGCAG”, the binding signal is 12700 fluorescence intensity (a.u.).

Turning to “TTTGGGATAAATCATGAGGGGTTAAAAGTTGTTATATTTTCGGAGTCACCTAGTGCAG”, the binding signal is 10100 fluorescence intensity (a.u.).

Turning to “TCGAGCTGGGTGGGGTTTTTATATGGGAGGAGAGGCCGCGCGGAGTCACCTAGTGCAG”, the binding signal is 16800 fluorescence intensity (a.u.).

As to “TGGTCTTGCCTCTCGCTTAGCCTTTTTGTTGCCTTGTGCTCGGAGTCACCTAGTGCAG”, the binding signal was 12300 fluorescence intensity (a.u.).

With “CTGTAGAGAAATACTACACTACTGTACACTACATTCCTGCCGGAGTCACCTAGTGCAG”, the binding signal was 8350 fluorescence intensity (a.u.).

For the sequence “GGTTGAAGTTTTTGGCAGGGGTTAGTTTCGAAATAAGTTTCGGAGTCACCTAGTGCAG”, the binding signal is 17900 fluorescence intensity (a.u.).

On to “CTCTCTTTCTTCTTTGTGTCTTTGTTTCTTTTCTTTTTTCCGGAGTCACCTAGTGCAG”, for which the binding signal is 14700 fluorescence intensity (a.u.).

With “CTTCTCAAGTTCCAACCTTTGCGCTTTCTTATTATCAAAGCGGAGTCACCTAGTGCAG”, the binding signal was 8550 fluorescence intensity (a.u.).

For “AAGATAGATGCCACTAATTTTTACACTGTATTTTGTAACTCGGAGTCACCTAGTGCAG”, the binding signal is 8290 fluorescence intensity (a.u.).

In the case of “GTGGGGTTTTCGATGGTGTTTCATTCTTTTTCTCAATGTACGGAGTCACCTAGTGCAG”, the binding signal was 20300 fluorescence intensity (a.u.).

With “GTTTCCATTTCTGTTATTTTTTATTTCAAATTTCATTCTTCGGAGTCACCTAGTGCAG”, the binding signal was 11800 fluorescence intensity (a.u.).

Consider “TACGAGGAGGGCCCATGCGTCGGTGGGTAGGGTGAAAAGACGGAGTCACCTAGTGCAG”, for which the binding signal is 8690 fluorescence intensity (a.u.).

With “GAGGACTGGGGAGGGCGGGGAGAGGGGAGGGCGTCGCGTGCGGAGTCACCTAGTGCAG”, the binding signal is 24500 fluorescence intensity (a.u.).

As to “TTTGGTTGCTTGCCTTCTTTATCGGCAAAATTTGCTATAGCGGAGTCACCTAGTGCAG”, the binding signal was 8970 fluorescence intensity (a.u.).

For the sequence “CCACAACACCGCAACACACTGTCCTTGCTTCTTCATTGATCGGAGTCACCTAGTGCAG”, the binding signal was 8750 fluorescence intensity (a.u.).

Take “ATCTACTACTATTCTACTCTACTCGCAAGTCTCACAAACACGGAGTCACCTAGTGCAG”: the binding signal is 8740 fluorescence intensity (a.u.).

In the case of “GGCGAGTGGCGGATTTGTTTTTGGTTTGTTTTTGAGTTTGCGGAGTCACCTAGTGCAG”, the binding signal is 9060 fluorescence intensity (a.u.).

“GACTATCTTGTCGTTCGGTCCAAAAACCGGCGCCTTATGACGGAGTCACCTAGTGCAG”: the binding signal was 8300 fluorescence intensity (a.u.).

Regarding “CGGGCGGGTCAAGGTCTCCTCCTCTCTCGTCGGCGACCTCCGGAGTCACCTAGTGCAG”, the binding signal was 10900 fluorescence intensity (a.u.).

Consider “GCGGTGGTGGTGGGCTTAGTGGAGGCGGAGGCGGCTGAGGCGGAGTCACCTAGTGCAG”, for which the binding signal was 17400 fluorescence intensity (a.u.).

Regarding “TTTACCTCTCTGCCGGCCTTTGCACGCTTGTAGCCCACCACGGAGTCACCTAGTGCAG”, the binding signal is 9670 fluorescence intensity (a.u.).

For “ACGCGCCGCAACGCAACTTCCATGGACGCATCTGGACCACCGGAGTCACCTAGTGCAG”, the binding signal was 8130 fluorescence intensity (a.u.).

“CCTTTCGTTTTATATTATAATTCGTTTTGACTTTTTTCTTCGGAGTCACCTAGTGCAG”: the binding signal is 10500 fluorescence intensity (a.u.).

Turning to “TAAGGTTTCTTCTGGGATCATTACATATACCTATATGGTTCGGAGTCACCTAGTGCAG”, the binding signal is 8100 fluorescence intensity (a.u.).
